# Assay outcomes from PubChem.
# In the library only some 7.5% were active in any assay of this set; here they are far more common.
# ELG1 genotoxic: genotoxicity induction in ELG1-luciferase HEK293T cells | HEK293T ELG1-luciferase reporter, luminescence, 16 h | Potency, µM (doses to about 46 µM), inactives show at the top dose activity change, positive = activation, hits mostly activators | hit rate 1.3% among 330,000 | AID 504466; note: % of control where 0% means no effect; nearly all actives have a fitted effect of over 60% in size
#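 Luminescence read-out: rising ELG1-luciferase signal, reflecting elevated ELG1 protein under genetic stress, flags genotoxic compounds. Cells were treated for 16 hr at 37 °C before ONE-Glo detection.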
# Rab9 promoter act: activates the Rab9 promoter | Huh7 Rab9 promoter-luciferase reporter, luminescence, 24 h | Potency, µM (highest dose often 9.22 µM), inactives show at the highest dose activation, negative = inhibition, hits mostly activators | hit rate 2.8% among 320,000; note: % of control where 0% means no effect; nearly all actives have a fitted effect of over 60% in size
#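 Luminescence from Amplite-detected luciferase (10 minutes, ambient) reports Rab9 promoter activation. Before that, stable Rab9-luciferase Huh7 cells (1500/well, reduced-serum OP-MEM I plus 10% FBS) were exposed to compound for 24 hours at 37C.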
# FLuc modulator: firefly luciferase modulation, counter-screen for miR-21 project | purified FLuc, Km substrates, luminescence inhibition | Potency, µM (doses to about 57.5 µM), without a hit: at the top dose activity change, negative = inhibition, usual class: inhibitors | hit rate 6.9% among 360,000;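 note: plate controls were vehicle for no effect and reference inhibitor for full effect; nearly all actives have a fitted effect of over 55% in size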
# Target sequence (P08659 whole entry, looked up): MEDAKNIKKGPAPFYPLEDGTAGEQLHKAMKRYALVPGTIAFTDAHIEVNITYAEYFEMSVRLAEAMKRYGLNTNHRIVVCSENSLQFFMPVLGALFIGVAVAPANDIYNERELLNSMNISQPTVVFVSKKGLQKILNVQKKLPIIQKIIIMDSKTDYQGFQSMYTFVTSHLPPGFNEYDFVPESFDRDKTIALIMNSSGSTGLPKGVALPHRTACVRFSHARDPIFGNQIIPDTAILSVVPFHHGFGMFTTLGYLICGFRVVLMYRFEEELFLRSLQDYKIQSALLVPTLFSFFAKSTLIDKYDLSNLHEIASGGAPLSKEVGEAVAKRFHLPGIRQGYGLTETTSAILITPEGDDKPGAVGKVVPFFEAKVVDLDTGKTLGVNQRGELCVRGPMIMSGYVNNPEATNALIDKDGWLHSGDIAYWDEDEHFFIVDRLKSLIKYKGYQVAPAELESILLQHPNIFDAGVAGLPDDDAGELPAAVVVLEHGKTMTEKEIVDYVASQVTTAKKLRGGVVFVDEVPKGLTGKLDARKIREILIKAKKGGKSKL
#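 Purified P. pyralis luciferase (10nM final) with 10uM D-luciferin and 10uM ATP (Km levels) in 50mM Tris acetate pH 7.5, 10mM Mg acetate, 0.01% Tween-20, 0.05% BSA; qHTS 6-point titration, ~60 µM downward; luminescence read.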
# NPC1 prom act: activates the NPC1 promoter; Huh7 NPC1 promoter luciferase reporter, 24 h; Potency, µM (highest dose often 9.22 µM), for the others: at the top dose activation, hits mostly activators; hit rate 2.4% among 320,000; note: % of control where 0% means no effect; nearly all actives have a fitted effect of over 60% in size
#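 Compounds in DMSO were transferred onto Huh7 NPC1-luciferase reporter cells pre-incubated 2 h; after 24 h at 37 °C, Amplite reagent was dispensed and luminescence recorded 10 min later.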
# SMN2 splice enh: enhancers of SMN2 splice variant expression; HEK293 SMN2-luciferase splicing reporter, luminescence, 30-36 h; Potency, µM (highest dose often 46.1 µM), inactives show top-dose activity change, positive = activation, most hits filed as activators; hit rate 2.8% among 210,000; note: % of control where 0% means no effect; nearly all actives have a fitted effect of over 55% in size
#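 HEK293 cells carry an SMN2 minigene-luciferase reporter in which exon 7 inclusion puts luciferase in frame. Cells were seeded at 2000 cells/well, attached for 10-12 hours, then exposed to compounds for 30-36 hours at 37C before ONE-Glo luminescence.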
# An asterisk follows results filed as active; ? = inconclusive; / = not tested or not shown; [ ] = another dose, or the depositor's remark. Calls come from the whole dose curve; as a rule, active = well fitted curve in the direction sought with a large enough effect; inconclusive = small, poorly fitted or top-dose-only effect, or another doubt; inactive = no such curve, though single readings can be large; an effect the other way counts as inactive or inconclusive. Potency is the fitted concentration of half-maximal effect.
SMILES,ELG1 genotoxic,Rab9 promoter act,FLuc modulator,NPC1 prom act,SMN2 splice enh
N#Cc1ccc(-c2cccnc2)nc1SCC(=O)c1ccccc1,14.9%,3.16µM*,?,?,/
COc1ccc(OCC(=O)Nc2nc3c(s2)CCCC3)cc1,2.0%,5.6%,?,11.4%,/
CCCN(CCC)CCNc1c(NC2CCN(C(=O)OCC)CC2)c(=O)c1=O,6.4%,-11.5%,7.2%,-0.2%,0.8%
O=C(/C=C/c1ccc(Cl)cc1)NCc1cccs1,15.6%,12.4%,15.1µM*,7.9%,3.5%
COc1ccc(Cn2c(O)c(C=Nc3ccc(OC)cc3)c3ccccc3c2=O)cc1,0.8%,-0.8%,-2.3%,-7.6%,22.1%
Cc1ccc(S(=O)(=O)c2c(C)cc(C)[nH]c2=O)cc1,4.6%,0.3%,2.2%,2.9%,/
Cc1cc(C(=O)Nc2ccc3ccccc3c2)c(C)o1,0.651µM*,3.55µM*,1.35µM*,1.41µM*,/
Cc1nc(-c2ccccc2)ccc1C(=O)O,-2.5%,-9.6%,-11.3%,-1.9%,-2.6%
CCn1c(CCNC(=O)c2ccc(OC)cc2)nnc1SCc1ccc(Cl)cc1Cl,-6.7%,-2.2%,3.8%,-5.2%,-20.4%
CC(=O)Nc1ccc(NC(=O)/C=C/c2ccccc2)cc1,-6.1%,6.1%,?,4.1%,6.5%
O=C1CC[C@](CCc2nc3ccccc3[nH]2)(c2ccccc2)C(=O)N1,/,/,/,/,-12.0%[9.22 µM]
O=C(O)CN1C(=O)/C(=C/c2ccccc2Cl)Oc2ccccc21,-3.2%,-0.9%,?,-3.6%,/
Cc1ccc(C(=O)O)cc1NC(=S)NC(=O)c1ccc(-c2ccccc2)cc1,?,?,1.51µM*,?,/
O=C(NCc1cc([N+](=O)[O-])ccc1O)c1cccnc1Sc1ccc(Cl)cc1,6.51µM*,16.2%,?,?,/
O/N=C/c1ccccc1OCc1ccccc1F,6.8%,-0.8%,-16.1%,6.2%,17.8%
CC(=O)c1cccc(NC(=O)c2noc3c2CCCC3)c1,/,/,10.7µM*,/,2.82µM*
O=C(O)c1cc(-c2ccc3ccccc3c2)nc2ccc(F)cc12,1.5%,-2.6%[1.84 µM],2.69µM*,-0.1%,/
CC(=O)Nc1ccc(NC(=O)CSc2nc3ccccc3nc2N2CCOCC2)cc1,/,/,-18.4%,/,-17.7%
Cc1cc(Cl)ccc1OCc1nc(-c2ccc(-n3cccc3)cc2)no1,/,/,-1.4%,/,-7.9%
O=C(CCNC(=O)c1ccc(Br)cc1)NCCCN1CCOCC1,-1.2%,1.7%,-0.4%,-0.5%,/
CN(C)S(=O)(=O)c1cccc(NC(=O)c2n[nH]c(=O)c3ccccc23)c1,-5.4%,-3.8%,-12.2%,-1.3%,-2.4%
CN(C)S(=O)(=O)c1cccc(C(=O)Nc2ccc(Cl)cn2)c1,?,?,13.5µM*,?,5.9%
O=[N+]([O-])c1ccc2oc(-c3ccccc3)nc2c1,?,2.24µM*,?,?,15.8µM*
O=C(NCCCc1nc2ccccc2n1Cc1ccccc1Cl)c1ccco1,/,/,-6.2%,/,-10.7%
Cc1cccc(NC(=O)CSCC(=O)N(CCC(C)C)c2c(N)n(Cc3ccccc3)c(=O)[nH]c2=O)c1,-19.7%,-5.9%,2.1%,-2.7%,/
SMILES,ELG1 genotoxic,Rab9 promoter act,FLuc modulator,NPC1 prom act,SMN2 splice enh
COc1cc(CCC(=O)OCC(=O)Nc2ccccc2F)cc(OC)c1OC,6.0%,-1.7%,-2.3%,-0.6%,/
COCCNC(=O)c1cc2oc3ccccc3c2n1C,?,3.16µM*,9.53µM*,25.8%,/
Cc1cc(N2CCOCC2)ccc1/C=C1/SC(=O)NC1=O,?,?,15.1µM*,?,22.4µM*
O=C(N/N=C/c1coc2ccccc2c1=O)c1cc(Br)c(O)c(Br)c1,-9.1%,5.1%,?,-6.2%,/
CC1CC(C)(C)Nc2ccc(OC(=O)c3ccco3)cc21 (stereo not given),18.5%,?,6.75µM*,0.4%,/
CC(C)c1ccc(C(=O)NN2C(=O)C3CCCCC3C2=O)cc1 (stereo not given),?,3.16µM*,2.13µM*,3.55µM*,11.2µM*
COc1ccc(NC(=O)CSc2ccccn2)cc1,16.4%,?,?,21.0%,?
COc1ccc(OC)cc1,0.6%,/,/,/,8.7%
CCc1ccc(/C=C2/Sc3ccccc3N(CC(=O)NCCCN3CCOCC3)C2=O)cc1,7.1%,-1.9%,19µM*,-1.0%,/
COc1ccc(-c2csc(N3CCC(C(N)=O)CC3)n2)cc1,7.0%,?,21.3µM*,25.6%,/
O=C(NCC1CCCO1)c1cc2ccccc2cc1O (stereo not given),15.4%,?,23.9µM*,?,/
C(=N\Nc1nc2ccccc2[nH]1)/c1ccc2c(c1)OCO2,?,2µM*,7.57µM*,1.58µM*,12.6µM*
COC(=O)[C@]1(C)N[C@H](CN(C)C(=O)Nc2ccc(C)cc2)[C@@H]2C(=O)N(C)C(=O)[C@@H]21,1.2%,/,/,/,/
O=C(Nc1ccccc1Cl)C(Cl)C(=O)c1ccccc1 (stereo not given),7.2%,4.6%,?,19.7%,-19.9%
COc1ccc(N2CCN(C(=O)c3ccc4nc(N5CCCCC5)sc4c3)CC2)cc1,23.1µM*,15.5%,?,15.4%,-6.4%
O=C(COC(=O)/C=C/c1ccc(OC(F)F)cc1)Nc1cccc(S(=O)(=O)N2CCCC2)c1,9.1%,-6.7%,19µM*,0.3%,/
COCCCNC(=S)N/N=C/c1ccccc1O,2.2%,?,12µM*,?,/
COc1ccc(/C=C/C(=O)NC(=S)NNC(=O)c2c(-c3ccccc3)noc2C)cc1,-0.8%,-10.3%,1.8%,0.9%,-50.4%
O=C(O)c1ccc(-c2ccccn2)s1,?,10.6%,?,12.4%,12.8%
O=C(Nc1nnc(S(=O)(=O)N2CCN(c3ccc(F)cc3)CC2)s1)c1ccco1,4.6%,2.9%,19µM*,0.6%,/
OCC#CCSc1nnc(-c2ccc(Br)cc2)o1,20.6µM*,-3.6%,?,9.5%,-9.6%
c1ccc2c(c1)oc1c(Nc3ccc(CN4CCOCC4)cc3)ncnc12,2.06µM*,?,8.49µM*,2.24µM*,-91.6%
CCOc1cccc2cc(C(=O)NCc3ccc(C)cc3)c(=N)oc12,2.6%,-2.9%,15.1µM*,-5.1%,/
c1ccc(-c2ncc3c(ccc4ccccc43)n2)cc1,0.651µM*,0.794µM*,0.0849µM*,3.98µM*,0.501µM*
Cc1cc(Sc2ccc(Cl)cc2)nc2ccccc12,/,/,?,/,-6.7%
O=C(C1CCN(S(=O)(=O)c2ccccc2)CC1)N1CCN(Cc2ccc3c(c2)OCO3)CC1,-3.0%,5.0%,2.5%,-4.8%,/
COc1cccc(C2=NNC(=NCc3ccccc3)SC2)c1,2.3%,?,21.3µM*,19.3%,?
O=C(Nc1ccc2nc(-c3ccco3)[nH]c2c1)c1cccs1,5.4%,3.16µM*,2.69µM*,?,11.2µM*
CCOc1ccccc1NCc1cc(=O)oc2cc(C)ccc12,1.5%,-0.6%,?,-0.9%,/
Cc1ccc(OC(=O)c2cccc([N+](=O)[O-])c2)c(-n2nc3ccccc3n2)c1,?,2.82µM*,?,3.55µM*,12.6µM*
